Shiga toxin inh = blocks Shiga toxin action in Vero cells; Vero cells, Shiga toxin protein synthesis inhibition reporter; hit rate 9.2% among 290,000; inhibition, % at 38.7 µM; in the data active means inhibition mostly above about 28%, no sharp cut-off; inactive means mostly below about 43%; further: 0% is about no effect
Pf growth 48h = inhibits P. falciparum growth in the first generation, 48 h. P. falciparum luciferase growth in erythrocytes, 48 h. Potency, µM (highest dose often 28.7 µM), for inactives: top-dose activity change, negative = inhibition, usual class: inhibitors. hit rate 5.9% among 310,000. AID 504832; further: potency means the concentration at half of the fitted maximal effect; on the % scale 0 is the no-effect control and ±100 the full control effect
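Luciferase-expressing parasites in RBCs, 2% Hct / 0.1% parasitemia final; RPMI 1640 + 0.5% Albumax; 37 C, 5% CO2, one generation; luminescence read-out, lower signal = inhibition.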
Pf growth 96h = P. falciparum growth inhibition at 96 hours | P. falciparum luciferase reporter growth, 96 h | Potency, µM (highest dose often 28.7 µM), inactives show top-dose activity change, negative = inhibition, usual class: inhibitors | hit rate 6.9% among 320,000 | AID 504834; further: potency means the concentration at half of the fitted maximal effect; on the % scale 0 is the no-effect control and ±100 the full control effect
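Erythrocytes infected with luciferase-expressing P. falciparum were dispensed at 2% hematocrit and 0.05% parasitemia (final), then incubated with compounds 96 hours at 37 C in 5% CO2. Luminescence after detection reagent addition reported growth.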
CHX counter = affects cycloheximide protein synthesis inhibition readout, counter-screen. cell reporter, cycloheximide protein synthesis inhibition counterscreen. max response, %. hit rate 12% among 300,000; in the data active means max response mostly above about 13%, no sharp cut-off; inactive means mostly below about 14%; further: read at 38.3 µM for the half of the compounds with a filed dose; 0% is about no effect
* hit, by the source's call; ? = inconclusive; nt = no result shown; [ ] = remark or other dose. This is a sample that favours compounds with a hit; in the whole collection about 21% have one here. Unless noted, the call rests on the fitted dose curve; in most records, active means well fitted inhibition curve with a large enough effect; inconclusive means small, poorly fitted or top-dose-only effect, or another doubt; inactive means no such curve, though single readings can be large or run the other way.

SMILES | Shiga toxin inh | Pf growth 48h | Pf growth 96h | CHX counter
Cc1ccc(N2C(=O)C(Cl)=C(N3CCCCCC3)C2=O)cc1 | 44.1 | 15.4% | -30.5% | 26.8*
O=C(Nc1ccc(F)cc1F)c1cncc(Br)c1 | -1.9 | 23.5% | 34.0% | 8.4
Cc1ccc(SCC(=O)NC2CCCCCC2)cc1 | 66.7* | 65.0% | 34.0% | 29.8*
Cc1occc1-c1nnc(SCC(=O)N2CCCCC2)o1 | 41.5 | 10.3% | -20.3%[5.75 µM] | 4.6
C=CCN=c1scc(-c2ccc(F)cc2)n1/N=C/c1ccccn1 | 90.0* | ? | ? | 19.3*
CCn1c(SCc2ccccc2)nnc1-c1cccs1 | 18.9 | 9.28µM* | ? | 12.6
O=C(N/C(=C/c1cccs1)c1nc2ccccc2[nH]1)c1ccccc1 | -5.2 | 4.9% | ? | -4.0
OCCC1CN(Cc2cccn2-c2ncccn2)CCN1Cc1ccccc1 (stereo not drawn) | -4.3 | -5.9% | 13.1µM* | -2.6
Cc1ccc(-n2c(-c3ccccc3)c[nH]c2=S)cc1 | -15.1 | 3.3% | 13.6% | -2.9
O=C(CCc1ccccc1)Nc1ccc(S(=O)(=O)N2CCOCC2)cc1 | -12.9 | ? | 9.1% | 1.9
Cc1ccc(NC(=S)N2CCCC(CO)C2)c(C)c1 (stereo not drawn) | 12.3 | 38.8% | 13.4% | 9.4
CCOCCCn1c(SCc2nc3ccccc3s2)nc2ccccc2c1=O | 101.3* | ? | ? | 87.3*
COc1ccc(C(=O)N2N=C(c3ccccc3)CC2(O)C(F)(F)F)cc1 (stereo not drawn) | 12.7 | -6.2% | ? | 6.5
COc1ccc(OC)c(NC(=O)CSc2nccn2Cc2ccco2)c1 | 10.1 | 15.9% | -16.4% | 14.8
Cc1ccc(N(CC(=O)NCc2ccc3c(c2)OCO3)S(=O)(=O)c2c(C)noc2C)cc1 | -11.0 | nt | 18.7% | 1.6
Clc1ccc(CCC(Cn2ccnc2)Sc2c(Cl)cccc2Cl)cc1 (stereo not drawn) | nt | 1.47µM* | 0.928µM* | nt
O=c1[nH]c2ccc(NCc3ccc(F)cc3)cc2[nH]1 | 41.1* | 38.7% | ? | 12.6*
COc1ccc(NC(=O)N(Cc2ccc3c(c2)OCO3)C2CC(=O)N(c3ccc(OC)cc3)C2=O)cc1 (stereo not drawn) | -3.5 | nt | ? | -3.9
O=C(Nc1ccccc1Cl)C1CCCN(c2ncnc3c2nc2n3CCCCC2)C1 (stereo not drawn) | -3.5 | ? | 6.57µM* | -2.4
Cc1cccc(CSc2ncc(CO)n2C)c1 | 17.1 | 31.5% | 20.7% | 20.3*
COC(=O)c1cc(S(=O)(=O)N2CCN(c3cccc(C)c3C)CC2)c[nH]1 | 3.9 | ? | -13.8% | -4.2
CC(C)CN(CC(C)C)C(=O)c1cc(S(=O)(=O)N2CCCCC2)c[nH]1 | 10.5 | ? | ? | -3.1
Cc1ccc(S(=O)(=O)N2CCCCC2)cc1NC(=O)COC(=O)c1ccc(O)cc1 | -9.8 | ? | 0.233µM* | -1.2
COc1ccc(C2CC(c3ccc(F)cc3)=NN2c2ccccc2)cc1OC (stereo not drawn) | 90.1* | ? | ? | 25.5*
CC(NCc1cccc(Cl)c1Cl)C(O)c1ccccc1 (stereo not drawn) | -7.0 | 9.28µM* | 4.65µM* | -1.8
SMILES | Shiga toxin inh | Pf growth 48h | Pf growth 96h | CHX counter
CC(=O)Nc1cc([As](=O)(O)O)ccc1O | 6.0 | ? | 10.7µM* | 3.3
O=C(O)C1=C[C@@H](C2CCCCC2)C[C@@H](OCc2ccc(CO)cc2)O1 | 7.0 | 52.0% | 85.8% | -1.8
O=C(O)c1ccccc1C(=O)NC1Cc2ccccc2C1 | 0.6 | 60.9% | 6.7% | -2.0
CCn1c(N2CCN(S(=O)(=O)c3ccc(OC)cc3)CC2)nc2ccccc21 | -10.2 | ? | 11.7µM* | -2.8
CCOc1ccc(CN2CCN(C(=O)Cc3ccccc3)CC2)cc1 | -2.6 | -0.6% | 6.57µM* | -2.4
C=COC(=O)c1sc2nc(C)cc(C)c2c1N | 19.3 | 37.7% | -14.1% | 12.8
CCCOc1ccc(C(=O)Nc2ccc3c(c2)OCO3)cc1 | 121.8* | 190.7% | 54.4% | 48.9*
CCN1CCN(CCCNC(=O)c2ccc(CS(=O)c3ccc(Br)cc3)o2)CC1 (stereo not drawn) | -1.2 | 6.7% | -20.0% | -10.2
CCC1(c2ccccc2)NC(=O)N(CC(=O)NCC2COc3ccccc3O2)C1=O (stereo not drawn) | nt | ? | 29.2% | nt
Cc1c(C(=O)OCC(=O)NCc2ccc3c(c2)OCO3)cccc1[N+](=O)[O-] | -3.1 | -2.6% | 0.0% | 3.0
COc1cccc(-c2noc(C3CCCN(C(=O)c4cccc(F)c4)C3)n2)c1 (stereo not drawn) | 45.4* | ? | ? | 34.7*
CSc1ncc(CN2CCCC(C(=O)c3ccc(C(C)(C)C)cc3)C2)cn1 (stereo not drawn) | 37.1 | ? | -14.7% | 21.9*
COc1cccc(-n2cc(CNC(=O)C3CCC(=O)N(C4CC4)C3)cn2)c1 (stereo not drawn) | -2.3 | 0.2% | 34.3% | 1.7
Cc1ccc(NC(=O)c2cc3ccccc3oc2=N)cc1 | 147.1* | 316.4% | -7.0% | 77.4*
CCCC(=O)Nc1c(-c2cccc(OC)c2)c(=O)c2ccccc2n1C | -4.5 | -2.7% | -12.0% | 3.0
CCOc1cc(-c2nc3c(C)cccn3c2NCC2CCCO2)ccc1O (stereo not drawn) | -10.4 | ? | 19.2% | -3.4
CCOc1nc(NC2CCCC2)nc(N2CCC(C)CC2)n1 | nt | ? | ? | -2.3
COc1ccc(N2C(=NC(=O)CCC3CCCC3)SC3CS(=O)(=O)CC32)cc1 (stereo not drawn) | -2.7 | 8.7% | 34.4% | -2.9
COc1ccc(/C=N/NC(=O)c2ccc3c(c2)OCO3)cc1 | 102.4* | -15.2%[0.00184 µM] | -3.6% | 26.8*
CCOC(=O)c1nnn(-c2nonc2N)c1-c1ccc(OC)cc1 | -8.7 | 2.08µM* | ? | -1.3
CCC(C)NC(=O)CCc1c(C)nc2c(c(C)nn2-c2ccccc2)c1C (stereo not drawn) | -6.4 | ? | -16.3% | -3.0
O=C(O)CN1CCN(Cc2ccc(F)cc2Cl)C1=O | -6.1 | ? | 8.28µM* | 1.6
O=C(O)CCNS(=O)(=O)c1ccc2c(c1)OCCCO2 | -6.0 | -0.9% | 19.9% | -1.2
O=C(COC(=O)c1cc(Br)ccc1O)Nc1cccnc1Cl | nt | 8.5% | 21.2% | nt
CC(=O)Nc1ccc(Cc2nc3c([nH]2)c(=O)n(C)c(=O)n3C)cc1 | -5.5 | 27.3% | 1.8% | -4.7
SMILES | Shiga toxin inh | Pf growth 48h | Pf growth 96h | CHX counter
Cc1c(Cl)cccc1NC(=S)NCCc1ccc(F)cc1 | 13.4 | ? | 13.1µM* | 2.5
COCCNC(=S)NNC(=O)CSCc1ccc(Cl)cc1Cl | 42.6* | -10.5% | -11.4% | -2.7
Cc1cc(C)c2cc(C(=O)Nc3ccc(C)c(F)c3)[nH]c2c1 | -9.9 | 11.7µM* | ? | -3.3
COc1ccc(/C=C2/SC(=S)N(CCCC(=O)Nc3ccc(O)cc3)C2=O)cc1 | 94.5* | ? | ? | 51.5*
COc1ccc(CNC(=O)CCCn2ncn3c(cc4occc43)c2=O)cc1 | -4.6 | ? | 20.4% | 11.6
CCOC(=O)C1=C(CS(=O)(=O)c2ccc(F)cc2)NC(=O)NC1c1cc(OC)c(O)c(OC)c1 (stereo not drawn) | -13.6 | 16.7% | 48.7% | -3.4

Source: PubChem (National Center for Advancing Translational Sciences (NCATS))
